Data: PubChem BioAssay AID1159580 (chemical genetic matrix, 2015)
“And” between values parts separate entries of the source, which are not always exact repeats. Equal entries are not always repeated. The campaign covered roughly 5,500 compounds. About 2,000 (36%) were called active. Not shown: some 18% with an inconclusive outcome. Cut-off read from the data, not from the text of the source: active = normalized growth mostly below about 0.91 (no sharp cut-off); inconclusive = no clear call, values can overlap the other calls; inactive = mostly above about 0.92. Some of the results follow.

Assay: chemical genetic growth profiling, strain panel (AID 1159580);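 note: tested at 20 µM; growth read once vehicle control cultures reached saturation at 30 °C; 1 = growth at the plate median or of vehicle wells; lower values mean less growth of the strain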
Conditions: S. cerevisiae deletion strains, growth OD

Measured: normalized growth

CC1(C)CC[C@]2(C(=O)O)CC[C@]3(C)C(=CCC4[C@@]5(C)CC[C@H](O)[C@@](C)(CO)C5CC[C@]43C)C2C1 (stereo partly drawn)
inactive: locus YAL021C, strain ccr4, active compounds read low 1 | locus YAL026C, strain drs2, active compounds read low 1.02 | locus YAL030W, strain snc1, active compounds read low 1.02 | locus YBL061C, strain skt5, active compounds read low 1.01 | locus YBR009C, strain hhf1, active compounds read low 1.02 | locus YBR021W, strain FUR4, active compounds read low 1.11 | locus YBR023C, strain chs3, active compounds read low 1.02 | locus YBR171W, strain sec66, active compounds read low 1.04 | locus YBR229C, strain ROT2, active compounds read low 1.02 | locus YBR231C, strain swc5, active compounds read low 1.02 | locus YBR279W, strain paf1, active compounds read low 1.02 | locus YCL011C, strain gbp2, active compounds read low 1.03 | locus YCL016C, strain dcc1, active compounds read low 1.03 | locus YCL029C, strain bik1, active compounds read low 0.977 | locus YCL061C, strain MRC1, active compounds read low 1.02 | locus YCL069W, strain vba3, active compounds read low 1.03 | locus YCR088W, strain abp1, active compounds read low 1.02 | locus YDL005C, strain med2, active compounds read low 1.04 | locus YDL035C, strain GPR1, active compounds read low 1.04 | locus YDL040C, strain nat1, active compounds read low 1.05 | locus YDL074C, strain BRE1, active compounds read low 0.981 | locus YDL101C, strain DUN1, active compounds read low 1.02 | locus YDL134C, strain PPH21, active compounds read low 1.1 | locus YDL185W, strain tfp1, active compounds read low 0.946 | locus YDL192W, strain arf1, active compounds read low 0.99 | locus YDR001C, strain nth1, active compounds read low 1.02 | locus YDR069C, strain doa4, active compounds read low 1.03 | locus YDR101C, strain arx1, active compounds read low 1.01 | locus YDR137W, strain rgp1, active compounds read low 1.04 | locus YDR159W, strain sac3, active compounds read low 1.04 | locus YDR162C, strain NBP2, active compounds read low 1.07 | locus YDR195W, strain ref2 1.08 | locus YDR297W, strain sur2, active compounds read low 1.03 | locus YDR318W, strain mcm21, active compounds read low 0.999 | locus YDR334W, strain swr1, active compounds read low 1.03 | locus YDR335W, strain msn5, active compounds read low 1.02 | locus YDR388W, active compounds read low 0.994 | locus YDR392W, strain spt3, active compounds read low 1.01 | locus YDR502C, strain sam2, active compounds read low 0.999 | locus YEL003W, strain gim4, active compounds read low 1.02 | locus YEL037C, strain rad23, active compounds read low 1.02 | locus YEL061C, strain CIN8 (second series), active compounds read low 1.02 | locus YEL061C, strain CIN8, active compounds read low 1 | locus YER015W, strain faa2, active compounds read low 1.02 | locus YER016W, strain bim1, active compounds read low 1.03 | locus YER110C, active compounds read low 0.987 | locus YER111C, strain swi4, active compounds read low 1.02 | locus YER155C, strain BEM2 (second series), active compounds read low 1.03 | locus YER155C, strain BEM2, active compounds read low 1.01 | locus YER167W, strain BCK2, active compounds read low 1.02 | locus YFR010W, strain ubp6, active compounds read low 1.02 | locus YGL078C, strain dbp3, active compounds read low 0.994 | locus YGL167C, strain pmr1, active compounds read low 1.03 | locus YGL173C, strain kem1, active compounds read low 1.03 | locus YGL227W, strain vid30, active compounds read low 1.03 | locus YGL240W, strain doc1, active compounds read low 1.01 | locus YGL248W, strain PDE1, active compounds read low 1.03 | locus YGL253W, strain hxk2, active compounds read low 1.02 | locus YGR078C, strain PAC10, active compounds read low 1.03 | locus YGR135W, strain pre9, active compounds read low 1.01 | locus YGR229C, strain SMI1, active compounds read low 1.02 | locus YGR252W, strain gcn5, active compounds read low 1.02 | locus YHR013C, strain ard1, active compounds read low 1.06 | locus YHR027C, strain rpn1, active compounds read low 1.02 | locus YHR030C, strain SLT2, active compounds read low 0.989 and 1.03 | locus YHR079C, strain IRE1 (second series), active compounds read low 0.999 | locus YHR079C, strain IRE1, active compounds read low 1.02 | locus YHR094C, strain hxt1, active compounds read low 1 | locus YHR129C, strain ARP1, active compounds read low 1 | locus YHR142W, strain chs7, active compounds read low 1.03 | locus YHR200W, strain rpn10, active compounds read low 1.01 | locus YIL066C, strain RNR3, active compounds read low 1.03 | locus YIL073C, strain SPO22, active compounds read low 1 | locus YIL125W, strain kgd1, active compounds read low 0.99 | locus YIR030C, strain dcg1, active compounds read low 1.04 | locus YJL092W, strain hpr5, active compounds read low 1.03 | locus YJL095W, strain BCK1 (second series), active compounds read low 1.02 | locus YJL095W, strain BCK1, active compounds read low 1.04 and 0.98 | locus YJL115W, strain asf1, active compounds read low 1.03 | locus YJL129C, strain trk1, active compounds read low 1.02 | locus YJL134W, strain LCB3, active compounds read low 0.995 | locus YJL154C, strain vps35, active compounds read low 1.02 | locus YJL164C, strain tpk1, active compounds read low 1.05 | locus YJL166W, strain qcr8, active compounds read low 1.02 | locus YJL168C, strain set2, active compounds read low 0.998 | locus YJL187C, strain SWE1 (second series), active compounds read low 1.02 | locus YJL187C, strain SWE1, active compounds read low 1.04 | locus YJR043C, strain POL32, active compounds read low 1.03 | locus YJR066W, strain TOR1, active compounds read low 0.977 | locus YKL160W, strain elf1, active compounds read low 1.02 | locus YKL190W, strain CNB1, active compounds read low 1.02 | locus YKR001C, strain vps1, active compounds read low 0.996 | locus YKR026C, strain gcn3, active compounds read low 1.03 | locus YKR091W, strain srl3, active compounds read low 1.03 | locus YLL001W, strain dnm1, active compounds read low 1.02 | locus YLL026W, active compounds read low 1.02 | locus YLR027C, strain aat2, active compounds read low 1.02 | locus YLR039C, strain RIC1, active compounds read low 1.04 | locus YLR058C, strain SHM2, active compounds read low 1.01 | locus YLR102C, strain apc9, active compounds read low 0.991 | locus YLR113W, strain HOG1, active compounds read low 0.929 | locus YLR221C, strain rsa3, active compounds read low 1.02 | locus YLR258W, strain gsy2, active compounds read low 1.02 | locus YLR262C, strain YPT6 (second series), active compounds read low 1.03 | locus YLR262C, strain YPT6, active compounds read low 1.09 | locus YLR268W, strain sec22, active compounds read low 1.01 | locus YLR320W, strain mms22, active compounds read low 1.03 | locus YLR330W, strain CHS5, active compounds read low 0.994 | locus YLR342W, strain FKS1 (second series), active compounds read low 1.05 | locus YLR342W, strain FKS1, active compounds read low 1.03 | locus YLR357W, strain rsc2, active compounds read low 1.01 | locus YLR370C, strain arc18, active compounds read low 1.02 | locus YLR371W, strain rom2, active compounds read low 0.958 | locus YLR384C, strain iki3, active compounds read low 1.01 | locus YLR418C, strain cdc73, active compounds read low 1.02 | locus YML016C, strain PPZ1, active compounds read low 1.01 | locus YML032C, strain rad52, active compounds read low 0.998 | locus YML120C, strain ndi1, active compounds read low 1.02 | locus YML124C, strain tub3, active compounds read low 0.996 | locus YMR058W, strain fet3, active compounds read low 1.03 | locus YMR078C, strain ctf18, active compounds read low 0.991 | locus YMR125W, strain sto1, active compounds read low 1.03 | locus YMR129W, active compounds read low 1.02 | locus YMR205C, strain PFK2, active compounds read low 1.03 | locus YMR223W, strain ubp8, active compounds read low 1 | locus YMR231W, strain pep5, active compounds read low 1.01 | locus YMR307W, strain GAS1, active compounds read low 0.931 | locus YNL067W, strain RPL9B, active compounds read low 1.04 | locus YNL071W, strain lat1, active compounds read low 1.02 | locus YNL128W, strain TEP1, active compounds read low 0.996 | locus YNL183C, strain NPR1, active compounds read low 0.878 | locus YNL209W, strain ssb2, active compounds read low 1.01 | locus YNL233W, strain BNI4, active compounds read low 1.03 | locus YNL248C, strain rpa49, active compounds read low 1.02 | locus YNL250W, strain rad50, active compounds read low 0.991 | locus YNL271C, strain bni1, active compounds read low 0.983 | locus YNL298W, strain CLA4, active compounds read low 0.992 | locus YNL307C, strain MCK1, active compounds read low 1.01 | locus YNL322C, strain KRE1 (second series), active compounds read low 1.02 | locus YNR049C, strain mso1, active compounds read low 1.02 | locus YNR052C, strain pop2, active compounds read low 0.997 | locus YOL012C, strain htz1 0.926 | locus YOL147C, strain pex11, active compounds read low 1 | locus YOR001W, strain rrp6, active compounds read low 1.01 | locus YOR061W, strain CKA2, active compounds read low 0.998 | locus YOR069W, strain VPS5, active compounds read low 1.01 | locus YOR070C, strain gyp1, active compounds read low 1 | locus YOR080W, strain dia2, active compounds read low 1.03 | locus YOR083W, strain WHI5, active compounds read low 1.02 | locus YOR106W, strain vam3, active compounds read low 1.04 | locus YOR136W, strain idh2, active compounds read low 0.999 | locus YOR144C, strain elg1, active compounds read low 1 | locus YOR184W, strain ser1, active compounds read low 1.01 | locus YOR231W, strain MKK1, active compounds read low 1.02 | locus YOR265W, strain rbl2, active compounds read low 1.01 | locus YOR270C, strain vph1, active compounds read low 1.05 | locus YOR290C, strain snf2, active compounds read low 1.03 | locus YOR316C, strain cot1, active compounds read low 0.989 | locus YPL051W, strain arl3, active compounds read low 1.01 | locus YPL078C, strain atp4, active compounds read low 1.02 | locus YPL106C, strain sse1, active compounds read low 1.04 | locus YPL240C, strain hsp82, active compounds read low 1.02 | locus YPL241C, strain CIN2, active compounds read low 0.999 | locus YPL256C, strain CLN2, active compounds read low 1.01 | locus YPR119W, strain clb2, active compounds read low 0.999 | locus YPR141C, strain kar3, active compounds read low 0.986 | locus YPR163C, strain tif3, active compounds read low 1 | locus YPR167C, strain met16, active compounds read low 0.996 | strain wtn01, active compounds read low 0.997
active: locus YGL086W, strain mad1, active compounds read low 1.24 [resistant] | locus YKL085W, strain MDH1 (second series), active compounds read low 1.16 [resistant] | locus YKL085W, strain MDH1, active compounds read low 1.16 [resistant] | locus YLL041C, strain sdh2, active compounds read low 1.12 [resistant]
